Inconclusive results are not listed. Entries that show only a call come without a potency. Activity calls are given as the source filed them. Calls follow the shape of the dose curve; as a rule, active = well fitted cell-killing curve with a large enough effect in the repeat runs; inconclusive = weak or mixed curves, or effect the other way; inactive = flat fitted curve, though single readings scatter. Residues, ends and D or L forms follow the SMILES beside them.

The assay is described as follows: qHTS assay to identify small molecule agonists of the TGF-beta/Smad signaling pathway - cell viability counter screen (AID 1346829). Also: top concentration of the series differs between compounds; nearly all actives have a fitted effect of over 45% in size. The following applies: SBE-bla HEK293T viability, CellTiter-Glo luminescence, 5 h; series mostly up to 76.8 µM. From the text:
National Center for Advancing Translational Sciences [NCATS]
NIH Chemical Genomics Center [NCGC]
U.S. Environmental Protection Agency [EPA]
National Institutes of Environmental Health Sciences [NIEHS]
National Toxicology Program [NTP]
U.S. Food and Drug Administration [FDA]
Transforming growth factor beta (TGF-beta) superfamily consists of a large number of structurally related dimeric proteins that act as hormones or local mediators in regulating a wide range of biological functions. This superfamily includes TGF-betas themselves, the bone morphogenetic proteins (BMPs) and the activins. These ligands induce oligomerization of serine/threonine receptor kinases and phosphorylate the cytoplasmic signaling molecules of Smad protein family. CellSensor SBE-bla HEK 293T cell line (Life Technologies, Carlsbad, CA), responsive to TGF-beta was used to screen Tox21 10K compound library for identification of agonists/antagonists of the Smad signaling pathway. This cell line contains a beta-lactamase reporter gene under control of the Smad binding element (SBE) stably integrated into HEK 293T cells. Also cytotoxicity of the compounds was tested in parallel by measuring the cell viability using CellTiter-Glo assay system in the same wells.
Tox21 Assay Protocol Summary:
SBE-bla HEK 293T cells were dispensed at 4,000/well in 6 uL of assay medium into black wall/clear-bottom 1536-well plates using a Multidrop Combi (ThermoFisher Scientific, Waltham, MA) dispenser. After the assay plates were incubated at 37 C and 5% CO2 for an overnight, 23 nL of compounds dissolved in DMSO, positive controls or DMSO only was transferred to the assay plate by a Pintool station (Kalypsys, San Diego, CA). The assay plates were incubated at 37 C and 5% CO2 for 5 hr. One uL of LiveBLAzer B/G FRET substrate (Life Technologies) was added using a Flying Reagent Dispenser (FRD, Aurora Discovery, San Diego, CA) and the plates were incubated at room temperature for 2 hr. Fluorescence intensity (405 nm excitation, 460 nm and 530 nm emissions) was measured using an Envision plate reader (PerkinElmer, Shelton, CT). For cytotoxicity read, 4 uL of CellTiter-Glo reagent (Promega Corporation, Madison, WI) was added to each well of the assay plates using FRD. After 30min incubation at room temperature, the luminescence intensity was measured using ViewLux plate reader (PerkinElmer).
(In general: Quantitative high-throughput screening tests each substance at several concentrations.)
Take `CCCCOC(=O)CC(CC(=O)OCCCC)(OC(C)=O)C(=O)OCCCC`: the Potency entry is “inactive”.
As to `O=S(=O)(O)c1ccc2cc(O)ccc2c1`, the Potency result is “inactive”.
The same measure for `COc1c2occc2cc2ccc(=O)oc12`: “inactive”.
The entry for `Cc1ccccc1C(OCCN(C)C)c1ccccc1` (stereo not given) is “inactive”; for `O=C(O)c1cccnc1` it is “inactive”; for `CC(C)(Oc1ccc(C2CC2(Cl)Cl)cc1)C(=O)O` (stereo not given) it is “inactive”.
For `Cn1c(=O)c2[nH]cnc2n(C)c1=O`, the Potency entry is “inactive”.
The same measure for `O=S(=O)(O)NC1CCCCC1`: “inactive”.
Turning to `O=C(O)C(=O)O`, the Potency result is “inactive”.
The same measure for `COC(=O)[C@H](Cc1ccccc1)NC(=O)[C@@H](N)CC(=O)O` (H-Asp-Phe-OMe): “inactive”; for `CC(=O)OCC(COC(C)=O)OC(C)=O`: “inactive”; for `CCOc1ccc(NC(=O)CC(C)O)cc1` (stereo not given): “inactive”.
On to `O=C(c1ccccc1)c1ccccc1`, for which the Potency result is “inactive”.
Regarding `Oc1ccc(/C=C/c2cc(O)cc(O)c2)cc1`, the Potency entry was “inactive”.
The entry for `Cc1ccc(S(=O)(=O)NC(=O)NN2CCCCCC2)cc1` is “inactive”; for `Cc1cc(=O)[nH]c(=S)[nH]1` it is “inactive”.
The same measure for `Cn1cc[nH]c1=S`: “inactive”; for `O=c1ccc2ccccc2o1`: “inactive”; for `CCCC(O)C(CC)CO` (stereo not given): “inactive”.
The entry for `COc1ccc2[nH]cc(CCNC(C)=O)c2c1` is “inactive”.
For the molecule `Nc1ccn([C@H]2CC[C@@H](CO)O2)c(=O)n1`, the Potency result is “inactive”.
Regarding `O=C(c1ccccc1)C(O)c1ccccc1` (stereo not given), the Potency entry was “inactive”.
Take `O=C(O)CCCCC(=O)O`: the Potency entry was “inactive”.
`O=NO`: the Potency entry was “inactive”.
The entry for `CNC[C@H](O)c1cccc(O)c1` is “inactive”.
Consider `O=C(O)/C=C\C(=O)O`, for which the Potency entry is “inactive”.
The entry for `CCCN(CCC)S(=O)(=O)c1ccc(C(=O)O)cc1` is “inactive”; for `C/C=C/c1ccc(OC)cc1` it is “inactive”; for `O=C(O)CCC(=O)O` it is “inactive”.
The entry for `CC(=O)NS(=O)(=O)c1ccc(N)cc1` is “inactive”.
The entry for `OC(Cn1cncn1)(Cn1cncn1)c1ccc(F)cc1F` is “inactive”.
Take `O=C(C1CCCCC1)N1CC(=O)N2CCc3ccccc3C2C1` (stereo not given): the Potency entry was “inactive”.
The same measure for `O=C1NC(=O)c2ccccc21`: “inactive”.
The same measure for `Cc1noc(NS(=O)(=O)c2ccc(N)cc2)c1C`: “inactive”.
The entry for `NC(=O)NC1NC(=O)NC1=O` (stereo not given) is “inactive”; for `CCC1(c2ccccc2)C(=O)NCNC1=O` it is “inactive”.
On to `CCCC(CCC)C(=O)O`, for which the Potency result was “inactive”.
On to `CCCCCCCCCCCCCCCC(=O)O`, for which the Potency result was “inactive”.
The entry for `Cc1cc(=O)n(-c2ccccc2)n1C` is “inactive”; for `NS(=O)(=O)c1cc(C(=O)O)c(NCc2ccco2)cc1Cl` it is “inactive”.

For the origin of these results see PubChem BioAssay (Tox21).
